Data on seven compounds can be found in PubChem BioAssay (NCATS).

Values without a mark were called inactive. Results filed as inconclusive are left out. Active and inactive are the calls of the source. Unless noted, calls follow the shape of the dose curve; as a rule, active = well fitted curve in the direction sought with a large enough effect; inconclusive = small, poorly fitted or top-dose-only effect, or another doubt; inactive = no such curve, though single readings can be large; an effect the other way counts as inactive or inconclusive. Where only a bound is given, the exact number is not on record here.

In assay [1] the target is Lysosomal acid glucosylceramidase (Homo sapiens) (UniProt P04062). As to the kind of experiment: Glucocerebrosidase-p2 (AID 348; in the data active = potency below about 10 µM; also: potency is read from the fitted curve at half-maximal effect). Conditions: purified GBA, blue fluorogenic substrate, 40 min. The method in brief:
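Normal human glucocerebrosidase (0.2 nM) with blue fluorogenic substrate (80 uM final) in citrate/phosphate pH 5.9 with 10mM sodium taurocholate, 0.01% tween-20; 40 min RT, NaOH/glycine stop; fluorescence Ex 365/Em 440; AC50 from a titration from 0.6 nM upwards.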

Assay [2] is described as follows: AP1 Signaling Pathway (AID 357; active = well fitted curve in either direction with a large enough effect, not every such curve was filed as active;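 also: ME-180 reporter cells stimulated with EGF at its EC50 level; % is scaled to controls: 0 for no effect and ±100 for the full control effect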). Conditions: ME-180 AP-1-bla reporter, EGF-induced, beta-lactamase ratio, 5 h; at 7.69 µM (top of the series) unless noted. In outline: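 Modulation of EGF-driven AP-1 transcription was assessed with a beta-lactamase reporter in ME-180 cells. Compound and EC50 EGF were co-incubated 5 hours at 37 °C before 2.5-hour CCF4 loading at room temperature and dual-emission reading.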

The nature of assay [3]: NFAT Signaling Pathway (AID 444; active = well fitted curve in either direction with a large enough effect, not every such curve was filed as active;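 also: carbachol stimulus at about its EC50 of 1 µM final; % is scaled to controls: 0 for no effect and ±100 for the full control effect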). The note with it: Jurkat NFAT-bla M1, carbachol, beta-lactamase ratio, 5 h; at 7.69 µM (top of the series) unless noted. In outline: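 Jurkat cells with NFAT-driven β-lactamase reporter and co-expressed M1 receptor, stimulated with carbachol (final 1 uM, ~EC50), compound titration, 5 h at 37 °C. CCF4 loaded 1 h at RT; 460/530 nm ratio gave %activity and AC50.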

Assay [4] is described as follows: Stat Signaling Pathway (AID 446; active = well fitted curve in either direction with a large enough effect, not every such curve was filed as active;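 also: ME-180 cervical cancer cells given 40 pM IL-6 alongside compound; SIE-controlled beta-lactamase reporter measured as 460/530 nm FRET emission ratio; % is scaled to controls: 0 for no effect and ±100 for the full control effect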). The note with it: ME-180 (cervical carcinoma) SIE beta-lactamase reporter, IL-6 stimulated, 5 h; at 7.69 µM (top of the series) unless noted. In outline:
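FRET read-out (405 nm excitation, 460/530 nm emission) of a beta-lactamase reporter under a STAT-inducible element in ME-180 cervical carcinoma cells. Cells with compound receive 40 pM IL-6 for 5 h. Values are normalised to AC90 stimulation and AC90 JAK-inhibitor controls.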

Assay [5] concerns the target Glucocorticoid receptor (Homo sapiens) (UniProt P04150). The assay is described as follows: GR-GFP Redistribution (AID 450;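 active = compounds whose dose series gives a full or clear partial fitted curve of increased nuclear translocation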; also: potency is read from the fitted curve at half-maximal effect). Conditions: U2OS GR-GFP nuclear translocation, laser cytometry, 2 h.
For assay [6] the target is unchanged. As to the kind of experiment: GR-EFC Redistribution (AID 451; calls by dose curve; also: potency is read from the fitted curve at half-maximal effect). The note with it: CHO-K1 GR-EFC translocation, beta-gal luminescence, 2 h. The method in brief: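 CHO-K1 cells expressing nuclear EA and GR-ED fragments of b-gal; compounds titrated up to 46 uM final, 2 h at 37 C. GR nuclear translocation read as complemented b-gal luminescence after 1 h RT detection.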

Assay [7] has as its target Mitogen-activated protein kinase 10 (Mus musculus) (UniProt Q61831). As to the kind of experiment: JNK3 AlphaScreen Assay (AID 530; active = well fitted curve in either direction with a large enough effect, not every such curve was filed as active;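 also: kinase came from lysate of stimulated human HepG2 cells; signal reports phosphorylation of biotinylated GST-cJun 1-79 at Ser73 with 10 µM ATP; % is scaled to controls: 0 for no effect and ±100 for the full control effect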). Conditions: JNK3 lysate, c-Jun phosphorylation; series mostly up to 57.1 µM. The method in brief: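 Activity was read by AlphaScreen after JNK3-containing HepG2 lysate (cytokine pre-activated) phosphorylated biotinylated GST-cJun with 10 uM ATP at room temperature. Phospho-Ser73 cJun antibody with Protein-A acceptor beads provided detection.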
(In general: In Alpha technology, singlet oxygen from a donor bead excites a nearby acceptor bead.)

The target of assay [8] is 3',5'-cyclic-AMP phosphodiesterase 4B (Homo sapiens) (UniProt Q07343). The assay is described as follows: qHTS Assay for Inhibitors of PDE-IV (AID 607; active = well fitted activation curve with a large enough effect in the main read-out, with a control signal flat, not every such curve was filed as active; also: % of control where 0% means no effect). Conditions: HEK293 ACTOne CNG channel cells, membrane potential fluorescence; series mostly up to 22.9 µM. The method in brief: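 Cell-based read-out of cAMP via a modified cyclic nucleotide-gated channel and membrane potential dye (535/590 nm) in HEK293 cells expressing PDE4 endogenously. Compounds tested up to 22.9 uM final; 100 uM RO 20-1724 reference.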
3',5'-cyclic-AMP phosphodiesterase 4B (Homo sapiens), sequence (Q07343 whole entry, looked up): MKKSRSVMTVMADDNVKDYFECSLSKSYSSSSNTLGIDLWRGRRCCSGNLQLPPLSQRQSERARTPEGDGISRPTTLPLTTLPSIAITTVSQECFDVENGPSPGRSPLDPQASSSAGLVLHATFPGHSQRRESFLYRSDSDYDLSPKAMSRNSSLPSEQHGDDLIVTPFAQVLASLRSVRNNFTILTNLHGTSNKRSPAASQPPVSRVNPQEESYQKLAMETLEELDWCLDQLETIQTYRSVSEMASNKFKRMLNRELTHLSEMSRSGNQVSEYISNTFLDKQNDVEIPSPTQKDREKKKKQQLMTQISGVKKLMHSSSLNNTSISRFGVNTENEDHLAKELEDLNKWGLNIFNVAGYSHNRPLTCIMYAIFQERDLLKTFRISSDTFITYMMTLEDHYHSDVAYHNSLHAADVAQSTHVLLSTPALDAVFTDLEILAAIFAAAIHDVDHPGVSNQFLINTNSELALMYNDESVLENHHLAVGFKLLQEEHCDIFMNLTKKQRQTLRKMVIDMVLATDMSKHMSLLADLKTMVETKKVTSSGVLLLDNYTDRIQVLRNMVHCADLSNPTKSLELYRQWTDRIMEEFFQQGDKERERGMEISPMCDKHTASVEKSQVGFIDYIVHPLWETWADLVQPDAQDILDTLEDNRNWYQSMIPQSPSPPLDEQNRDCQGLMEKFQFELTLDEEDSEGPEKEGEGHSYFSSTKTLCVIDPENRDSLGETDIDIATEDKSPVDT

The target in assay [9] is Dual specificity protein kinase CLK4 (Homo sapiens) (UniProt Q9HAZ1). As to the kind of experiment: qHTS Assay for Inhibitors of CDC-like Kinase 4 (Kinase-Glo Assay) (AID 1770). Also: nearly all actives have a fitted effect of over 65% in size. Also: potency is read from the fitted curve at half-maximal effect. The note with it: recombinant Clk4, Kinase-Glo ATP depletion luminescence; series mostly up to 66.7 µM. In outline: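 Recombinant human Clk4 (25 nM) phosphorylated RS repeat peptide (100 uM) with 1 uM ATP in Tris pH 7.5/MgCl2/EGTA/DTT/Triton buffer for 4.5 h at room temperature. Residual ATP was quantified by Kinase-Glo luciferase luminescence.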
Dual specificity protein kinase CLK4 (Homo sapiens), sequence (Q9HAZ1 whole entry, looked up): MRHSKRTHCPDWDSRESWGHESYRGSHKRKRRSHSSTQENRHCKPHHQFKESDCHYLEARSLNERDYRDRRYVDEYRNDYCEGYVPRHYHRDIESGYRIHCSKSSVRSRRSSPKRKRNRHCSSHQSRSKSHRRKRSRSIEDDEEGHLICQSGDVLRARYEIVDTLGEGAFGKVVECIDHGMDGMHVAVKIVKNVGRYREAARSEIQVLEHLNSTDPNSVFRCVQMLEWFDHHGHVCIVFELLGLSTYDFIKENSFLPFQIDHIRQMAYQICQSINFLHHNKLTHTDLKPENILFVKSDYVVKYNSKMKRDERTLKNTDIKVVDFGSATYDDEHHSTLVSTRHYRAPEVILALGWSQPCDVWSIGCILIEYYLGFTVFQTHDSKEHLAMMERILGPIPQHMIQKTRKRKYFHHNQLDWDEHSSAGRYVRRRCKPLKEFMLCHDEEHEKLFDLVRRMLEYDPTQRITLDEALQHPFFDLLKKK

Assay [10] shares this target. As to the kind of experiment: qHTS Assay for Inhibitors of CDC-like Kinase 4 (ADP-Glo Assay) (AID 1771). Also: nearly all actives have a fitted effect of over 70% in size. Also: potency is read from the fitted curve at half-maximal effect. The note with it: recombinant CLK4, ADP-Glo luminescence; series mostly up to 80 µM. The method in brief:
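Compounds are pin-transferred onto substrate mix (100 uM RS peptide, 1 uM ATP), then 25 nM Clk4 is added. After 1 hr at room temperature, ADP-Glo reagent runs 45 min, detection reagent 30 min, then luminescence is read.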
A general note: In qHTS, concentration-response curves come from the screen itself.

Assay [11] has the same target. As to the kind of experiment: qHTS Assay for Inhibitors of CDC-like Kinase 4 (ADP-FP Assay) (AID 1795). Also: nearly all actives have a fitted effect of over 60% in size. Also: potency is read from the fitted curve at half-maximal effect. The note with it: Transcreener ADP fluorescence polarization; series mostly up to 50 µM. The method in brief: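 Recombinant human Clk4 (6.25 nM) phosphorylated RS repeat peptide (100 uM) with 1 uM ATP in Tris pH 7.5/MgCl2/EGTA/DTT/Triton buffer for one hour. ADP was quantified by Transcreener competitive fluorescence polarization against an ADP calibration curve.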

Assay [12] addresses Ubiquitin carboxyl-terminal hydrolase 1 (Homo sapiens) (UniProt O94782). As to the kind of experiment: Inhibitors of USP1/UAF1: Pilot qHTS (AID 504865).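 Also: rhodamine fluorescence freed from ubiquitin-rhodamine substrate followed over time; top concentration of the series differs between compounds; % is scaled to controls: 0 for no effect and ±100 for the full control effect; nearly all actives have a fitted effect of over 35% in size.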 Conditions: purified USP1/UAF1, Ub-rhodamine cleavage fluorescence; series mostly up to 54.9 µM. In outline: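 USP1/UAF1 complex (1nM) preincubated with compound 15 min at room temperature, then Ub-Rho substrate (150nM final) added. Fluorescence read kinetically at 480/540 nm, 6 reads every 60 seconds. Buffer: 50mM HEPES pH 7.8, 0.5mM EDTA, 0.1 mg/ml BSA, 1mM TCEP, 0.01% Tween-20.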

Assay [13] is described as follows: Primary qHTS for small molecule stabilizers of the endoplasmic reticulum resident proteome: Secreted ER Calcium Modulated Protein (SERCaMP) assay (AID 1508630). Also: % is scaled to controls: 0 for no effect and ±100 for the full control effect. The note with it: SH-SY5Y GLuc-SERCaMP (Gaussia luciferase released on ER calcium loss) secretion, thapsigargin, luminescence; series mostly up to 38.4 µM. In outline: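 The SH-SY5Y reporter protocol was run at 3 concentrations up to 38.3 uM (primary) or 11 concentrations (follow-up): 16 h compound, 100 nM thapsigargin for 4 h, then extracellular luciferase luminescence.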

Assay [14] addresses Cytochrome P450 3A4 (Homo sapiens) (UniProt P08684). As to the kind of experiment: qHTS Assay for Activators of Cytochrome P450 3A4 (AID 885). Also: nearly all actives have a fitted effect of over 65% in size. Conditions: recombinant CYP3A4, Luciferin-PPXE luminescence, 60 min; series mostly up to 57.1 µM. The method in brief:
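Luminescent readout of luciferin formed from 25 uM Luciferin-PPXE (KM level) by 20 nM CYP3A4 in 200 mM KPO4, with 60 min NADPH-driven reaction at room temperature after 10 min compound exposure. Ketoconazole (57 uM) defined 100% inhibition.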

Ubiquitin carboxyl-terminal hydrolase 1 (Homo sapiens), sequence (O94782 whole entry, looked up): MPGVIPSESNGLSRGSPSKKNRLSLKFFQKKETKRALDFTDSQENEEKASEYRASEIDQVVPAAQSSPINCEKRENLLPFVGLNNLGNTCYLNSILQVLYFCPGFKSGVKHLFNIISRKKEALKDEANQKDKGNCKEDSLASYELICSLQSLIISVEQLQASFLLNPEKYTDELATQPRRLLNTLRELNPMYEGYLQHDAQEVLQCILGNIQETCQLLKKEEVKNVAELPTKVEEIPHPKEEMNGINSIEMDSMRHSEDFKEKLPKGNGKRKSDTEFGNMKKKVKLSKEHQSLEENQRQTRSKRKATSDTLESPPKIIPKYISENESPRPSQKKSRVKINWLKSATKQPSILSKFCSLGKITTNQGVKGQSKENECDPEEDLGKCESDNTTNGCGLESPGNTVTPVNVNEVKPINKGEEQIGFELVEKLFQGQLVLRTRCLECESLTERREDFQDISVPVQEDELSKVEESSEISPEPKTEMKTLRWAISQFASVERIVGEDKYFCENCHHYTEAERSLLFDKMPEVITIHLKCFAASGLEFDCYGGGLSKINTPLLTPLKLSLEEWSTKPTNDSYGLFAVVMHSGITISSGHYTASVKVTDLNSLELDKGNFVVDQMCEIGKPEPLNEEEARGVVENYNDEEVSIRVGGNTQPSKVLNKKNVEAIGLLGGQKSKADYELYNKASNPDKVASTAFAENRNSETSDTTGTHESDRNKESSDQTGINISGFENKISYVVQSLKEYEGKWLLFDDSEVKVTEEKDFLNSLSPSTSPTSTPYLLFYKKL
Lysosomal acid glucosylceramidase (Homo sapiens), sequence (P04062 whole entry, looked up): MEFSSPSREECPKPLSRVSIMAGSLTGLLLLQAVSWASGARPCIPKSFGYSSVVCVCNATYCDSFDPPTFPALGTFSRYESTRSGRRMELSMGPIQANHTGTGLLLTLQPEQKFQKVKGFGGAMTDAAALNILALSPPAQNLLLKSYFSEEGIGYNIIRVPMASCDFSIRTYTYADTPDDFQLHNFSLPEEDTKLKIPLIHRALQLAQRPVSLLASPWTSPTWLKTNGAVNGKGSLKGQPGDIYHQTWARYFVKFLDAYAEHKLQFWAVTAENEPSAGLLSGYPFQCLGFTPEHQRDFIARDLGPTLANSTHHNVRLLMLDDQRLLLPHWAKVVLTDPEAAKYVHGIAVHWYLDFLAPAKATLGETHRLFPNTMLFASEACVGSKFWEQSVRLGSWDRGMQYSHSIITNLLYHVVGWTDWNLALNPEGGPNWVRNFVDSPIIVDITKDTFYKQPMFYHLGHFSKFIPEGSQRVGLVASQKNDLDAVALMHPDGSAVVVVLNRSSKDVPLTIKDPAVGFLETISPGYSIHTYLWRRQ
Glucocorticoid receptor (Homo sapiens), sequence (P04150 whole entry, looked up, the tested form may be a part): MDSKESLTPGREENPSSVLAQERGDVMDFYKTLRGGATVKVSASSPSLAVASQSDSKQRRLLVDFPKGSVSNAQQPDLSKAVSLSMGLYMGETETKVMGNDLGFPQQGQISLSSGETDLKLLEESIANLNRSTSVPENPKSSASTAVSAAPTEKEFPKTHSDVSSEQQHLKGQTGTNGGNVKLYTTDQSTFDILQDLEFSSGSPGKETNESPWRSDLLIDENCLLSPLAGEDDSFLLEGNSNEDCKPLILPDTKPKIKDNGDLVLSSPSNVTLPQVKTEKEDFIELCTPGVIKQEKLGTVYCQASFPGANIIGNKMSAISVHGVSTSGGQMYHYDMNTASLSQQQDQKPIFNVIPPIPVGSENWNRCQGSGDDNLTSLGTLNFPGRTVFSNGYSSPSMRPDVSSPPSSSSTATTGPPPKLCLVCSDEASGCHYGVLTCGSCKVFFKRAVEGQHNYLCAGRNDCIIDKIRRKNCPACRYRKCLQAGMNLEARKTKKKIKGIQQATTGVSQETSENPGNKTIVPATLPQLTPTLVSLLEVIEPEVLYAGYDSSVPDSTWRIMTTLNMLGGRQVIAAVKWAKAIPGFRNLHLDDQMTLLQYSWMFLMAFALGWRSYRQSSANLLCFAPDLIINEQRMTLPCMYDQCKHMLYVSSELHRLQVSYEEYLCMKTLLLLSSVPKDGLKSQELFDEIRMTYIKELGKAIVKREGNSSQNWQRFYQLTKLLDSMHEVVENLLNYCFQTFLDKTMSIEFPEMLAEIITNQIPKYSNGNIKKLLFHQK
Cytochrome P450 3A4 (Homo sapiens), sequence (P08684 whole entry, looked up): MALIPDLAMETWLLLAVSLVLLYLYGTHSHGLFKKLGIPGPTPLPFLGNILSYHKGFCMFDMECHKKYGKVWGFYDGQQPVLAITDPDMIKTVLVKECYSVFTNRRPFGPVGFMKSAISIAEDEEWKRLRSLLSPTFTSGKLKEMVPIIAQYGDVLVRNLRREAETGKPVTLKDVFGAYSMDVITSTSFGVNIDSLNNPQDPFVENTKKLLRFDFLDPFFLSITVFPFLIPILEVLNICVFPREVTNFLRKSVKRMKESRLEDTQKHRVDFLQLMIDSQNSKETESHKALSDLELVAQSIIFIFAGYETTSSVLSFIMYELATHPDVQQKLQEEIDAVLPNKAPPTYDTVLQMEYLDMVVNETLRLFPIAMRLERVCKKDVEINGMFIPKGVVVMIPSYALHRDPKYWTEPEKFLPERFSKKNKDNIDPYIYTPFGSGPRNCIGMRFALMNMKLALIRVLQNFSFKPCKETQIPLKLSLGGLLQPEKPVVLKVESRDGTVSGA

As to `c1cncc(-c2nc(-n3ccnc3)c3ccccc3n2)c1`, the Potency in [1] was > 11.4 µM; in [5], > 46 µM; in assay [6], > 46 µM; in assay [9], 11.2 µM (active); in assay [10], 11.2 µM (active); in assay [11] it was 12.6 µM (active). In addition, the activity change, negative = inhibition in assay [2] is 14.5%; in assay [3], 8.3%. Also, the activity, negative = inhibition in assay [4] is -3.82%. In addition, the Potency result in assay [7], in assay [8] and in assay [12] was “inactive” in each case. In addition, in [13], the outcome was inactive.

On to `COc1ccc(-c2nc3cnc(N(C)C)nc3n(-c3ccccc3)c2=O)cc1`, for which the Potency in [1] was > 11.4 µM; in assay [5], > 9.22 µM; in assay [6], > 46 µM. For the same compound, the activity change, negative = inhibition was 0.239% in [2] and 3.47% in [3]. Also, the activity, negative = inhibition in assay [4] is 3.24%. Besides, the Potency result in [7], in assay [9], in assay [10], in [11] and in assay [12] was “inactive” throughout. Also, in assay [13], the result was inactive.

Take `O=c1c(-c2ccc(Cl)cc2)nc2cnc(Nc3ccccc3)nc2n1C1CC1`: the Potency in assay [1] was > 11.4 µM; in [5] it was > 9.22 µM; in assay [6], > 46 µM. Moreover, the activity change, negative = inhibition was -1.39% in assay [2] and -9.46% in [3]. The activity, negative = inhibition in assay [4] is -0.41%. Besides, the Potency entry in assay [7], in assay [8], in assay [9], in assay [10], in [11] and in assay [12] was “inactive” in each case. Further, the outcome in assay [13] was inactive.

Turning to `COCCn1c(=O)c(-c2cccc(Cl)c2)nc2cncnc21`, the Potency in assay [1] is > 11.4 µM; in assay [5] it was > 9.22 µM; in assay [6], > 46 µM. Besides, the activity change, negative = inhibition was -9.58% in assay [2] and 12.1% in assay [3]. Further, the activity, negative = inhibition in assay [4] was -4.06%. The Potency result in assay [7], in [8], in assay [14], in assay [9], in assay [10] and in [11] was “inactive” in each case. For the same compound, the Potency entry in [12] is “inactive”. Besides, the result in assay [13] was inactive.

On to `COc1ncc2nc(-c3ccc(Cl)cc3)c(=O)n(Cc3cccs3)c2n1`, for which the Potency is > 11.4 µM in assay [1], > 9.22 µM in assay [5] and > 46 µM in assay [6]. Also, the activity change, negative = inhibition in assay [2] was -16.7%; in [3] it was 2.52%. Also, the activity, negative = inhibition in [4] was -18.3%. The Potency result in assay [7], in [8], in assay [9], in assay [10], in assay [11] and in assay [12] was “inactive” in each case. In addition, the result in assay [13] was inactive.

For the compound `Cc1noc(C)c1-c1cncnc1-n1ccnc1`, the Potency in assay [1] was > 11.4 µM; in assay [5], > 46 µM; in assay [6], > 46 µM. Moreover, the activity change, negative = inhibition in assay [2] is 0.604%; in assay [3], -5.32%. Further, the activity, negative = inhibition in [4] was 12.7%. The Potency entry in assay [7], in [8], in [9], in assay [10], in assay [11] and in [12] was “inactive” throughout. Moreover, the outcome in assay [13] was inactive.

Take `COc1ccc(Oc2ncc3nc(-c4cccc(C#N)c4)c(=O)n(C)c3n2)cc1`: the Potency in [1] was > 11.4 µM; in assay [5] it was > 9.22 µM; in [6], > 46 µM. In addition, the activity change, negative = inhibition in assay [2] was -0.821%; in assay [3], -9.84%. Further, in [4], the activity, negative = inhibition was -2.78%. Besides, the Potency result in assay [7], in assay [8], in assay [9], in assay [10], in assay [11] and in assay [12] was “inactive” in each case. Further, the outcome in assay [13] was inactive.
